The values that follow come from PubChem BioAssay (EPA / NIEHS).

Assay [1] can be described thus: TOX21_p53_BLA_p2_viability: Viability Assessment in the Tox21 HCT-116 p53 Agonism Beta-lactamase Assay, Phase 2 (AID 2283591).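 Note: actives lower the ATP signal meaning cytotoxicity.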 Put shortly: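 Cytotoxicity readout: CellTiter-Glo ATP luminescence, 30 min at room temperature, after the beta-lactamase read. Cells were HCT116 exposed 16 h at 37C to compounds pin-transferred at 217-fold dilution from DMSO stocks.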
The target in assay [2] is Cellular tumor antigen p53 (Homo sapiens) (UniProt P04637). The assay can be described thus: TOX21_p53_BLA_p2_ratio: Tox21 HCT-116 p53 Agonism Beta-lactamase Assay, Ratio, Phase 2 (AID 2283592). Put shortly:
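First, HCT116 reporter cells settle for 5 h at 37C. Next, DMSO compound solutions are pinned in (217-fold dilution) and left 16 h. Finally, CCF4-AM substrate is loaded 2 h at room temperature and the 460/530 nm ratio read.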

A short description of assay [3]: TOX21_p53_BLA_p3_viability: Viability Assessment in the Tox21 HCT-116 p53 Agonism Beta-lactamase Assay, Phase 3 (AID 2283593).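 Note: cells exposed to compound for 16 h before reading.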 Put shortly:
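Cellular ATP was quantified by CellTiter-Glo luminescence, read after 30 min at room temperature. Beforehand, HCT116 cells (4000/well) received compound 5 h post-seeding, 217-fold diluted from DMSO, then incubated 16 h at 37C.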

The nature of assay [4]: TOX21_p53_BLA_p4_viability: Viability Assessment in the Tox21 HCT-116 p53 Agonism Beta-lactamase Assay, Phase 4 (AID 2283597).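 Note: hits lower the luminescence signal meaning cytotoxicity.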 Put shortly: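 4000 HCT116 cells per well; 5 h attachment; compounds from DMSO, 217-fold dilution; 16 h at 37C. Then CCF4-AM, 2 h RT, followed by CellTiter-Glo, 30 min RT, luminescence. Decrease = cytotoxicity.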
Assay [5] addresses Cellular tumor antigen p53 (Homo sapiens) (UniProt P04637). Nature of the assay: TOX21_p53_BLA_p5_ratio: Tox21 HCT-116 p53 Agonism Beta-lactamase Assay, Ratio, Phase 5 (AID 2283599). Put shortly:
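Beta-lactamase reporter ratio (blue 460 nm over green 530 nm, 405 nm excitation) after 2 h CCF4-AM loading, in HCT-116 cells exposed 16 h at 37 C to compounds pinned at 217-fold dilution. Increases relative to DMSO baseline scored.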

The nature of assay [6]: TOX21_p53_BLA_p5_viability: Viability Assessment in the Tox21 HCT-116 p53 Agonism Beta-lactamase Assay, Phase 5 (AID 2283600). Put shortly:
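Decreased CellTiter-Glo luminescence denotes lost viability. Exposure: 16 h at 37C, 5% CO2, with compounds from DMSO stocks diluted 217-fold in wells of 4000 cells.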

The target of assay [7] is Cellular tumor antigen p53 (Homo sapiens) (UniProt P04637). Nature of the assay: TOX21_p53_BLA_p4_ratio: Tox21 HCT-116 p53 Agonism Beta-lactamase Assay, Ratio, Phase 4 (AID 2283601). Put shortly:
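Signal is the blue/green (460nm/530nm) ratio of cleaved versus uncleaved CCF4-AM substrate, read after 2 h substrate loading. Cells were HCT116 carrying the p53-responsive beta-lactamase reporter, dosed 16 h at 37C, 5% CO2; CellTiter-Glo measured in parallel.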

Results filed as inconclusive are left out. Activity calls are given as the source filed them. Rule for the calls: active = hit-call score of the fitted dose curve at least 0.9, where 1 is the maximum; inconclusive = response in the unintended direction; inactive = score below 0.9.

Sequence of Cellular tumor antigen p53 (Homo sapiens) (P04637 whole entry, looked up): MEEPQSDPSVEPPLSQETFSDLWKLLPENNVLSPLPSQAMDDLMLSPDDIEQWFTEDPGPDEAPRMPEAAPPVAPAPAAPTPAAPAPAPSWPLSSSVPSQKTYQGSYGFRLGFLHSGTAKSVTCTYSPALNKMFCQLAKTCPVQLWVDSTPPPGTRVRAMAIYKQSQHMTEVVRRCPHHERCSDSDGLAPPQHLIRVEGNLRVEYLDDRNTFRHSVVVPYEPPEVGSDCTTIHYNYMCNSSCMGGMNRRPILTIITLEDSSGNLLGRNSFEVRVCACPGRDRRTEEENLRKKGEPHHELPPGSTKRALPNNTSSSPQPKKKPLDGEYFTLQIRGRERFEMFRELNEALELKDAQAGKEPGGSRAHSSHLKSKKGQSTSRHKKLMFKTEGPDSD

Take `CC[C@H](OC(C)=O)C(C[C@H](C)NC)(c1ccccc1)c1ccccc1`: the molecule was classed as inactive in assay [1], in assay [2], in assay [3], in assay [5], in assay [6] and in assay [7]. Also, the AC50 in assay [4] is 51.1 µM (active).
Turning to `CC(=O)OCC1=C(C(=O)O)N2C(=O)[C@@H](N)[C@H]2SC1`, the call in assay [1], in assay [2], in assay [3] and in assay [5] was inactive.
Regarding `CCOP(=S)(OCC)Oc1cc(C)nc(N(CC)CC)n1`, the call in assay [1], in assay [2], in assay [3], in assay [4], in assay [6] and in assay [7] was inactive.
For `CC(C)NCC(O)c1ccc([N+](=O)[O-])cc1` (stereo not drawn), the call in assay [1], in assay [2], in assay [3], in assay [4], in assay [6] and in assay [7] was inactive.
`CCCCC#N`: the call in assay [1], in assay [2], in assay [3], in assay [4], in assay [6] and in assay [7] was inactive.
Regarding `C[N+](C)(C)C`, the result in assay [1], in assay [2], in assay [3], in assay [4], in assay [5] and in assay [6] was inactive.
As to `CC(=O)OCC(=O)[C@H]1CC[C@H]2[C@@H]3CC[C@H]4C[C@H](O)CC[C@]4(C)[C@H]3C(=O)C[C@]12C`, the outcome in assay [1], in assay [2], in assay [3], in assay [5], in assay [6] and in assay [7] was inactive.
With `CC(C)(C)NCC(O)c1cc(Cl)c(N)c(C(F)(F)F)c1` (stereo not drawn), the molecule was called inactive in assay [1], in assay [2], in assay [3], in assay [4], in assay [5] and in assay [6]. Further, the result in assay [7] was inactive.
